Screens (PubChem)
NPR1 antag: Natriuretic polypeptide receptor (hNpr1) antagonism - Primary qHTS. Atrial natriuretic peptide receptor 1 (Homo sapiens), P16066. HEK293 hNpr1 GloSensor cGMP, ANP-stimulated luminescence. Potency, µM (titrated, usually from 46.3 µM), for the others: at the top dose activity change, negative = inhibition, hits mostly inhibitors. hit rate 1.6% among 76,000. AID 1347048, 2019; calls by dose curve; note: nearly all actives have a fitted effect of over 60% in size
Target sequence (P16066 whole entry, looked up): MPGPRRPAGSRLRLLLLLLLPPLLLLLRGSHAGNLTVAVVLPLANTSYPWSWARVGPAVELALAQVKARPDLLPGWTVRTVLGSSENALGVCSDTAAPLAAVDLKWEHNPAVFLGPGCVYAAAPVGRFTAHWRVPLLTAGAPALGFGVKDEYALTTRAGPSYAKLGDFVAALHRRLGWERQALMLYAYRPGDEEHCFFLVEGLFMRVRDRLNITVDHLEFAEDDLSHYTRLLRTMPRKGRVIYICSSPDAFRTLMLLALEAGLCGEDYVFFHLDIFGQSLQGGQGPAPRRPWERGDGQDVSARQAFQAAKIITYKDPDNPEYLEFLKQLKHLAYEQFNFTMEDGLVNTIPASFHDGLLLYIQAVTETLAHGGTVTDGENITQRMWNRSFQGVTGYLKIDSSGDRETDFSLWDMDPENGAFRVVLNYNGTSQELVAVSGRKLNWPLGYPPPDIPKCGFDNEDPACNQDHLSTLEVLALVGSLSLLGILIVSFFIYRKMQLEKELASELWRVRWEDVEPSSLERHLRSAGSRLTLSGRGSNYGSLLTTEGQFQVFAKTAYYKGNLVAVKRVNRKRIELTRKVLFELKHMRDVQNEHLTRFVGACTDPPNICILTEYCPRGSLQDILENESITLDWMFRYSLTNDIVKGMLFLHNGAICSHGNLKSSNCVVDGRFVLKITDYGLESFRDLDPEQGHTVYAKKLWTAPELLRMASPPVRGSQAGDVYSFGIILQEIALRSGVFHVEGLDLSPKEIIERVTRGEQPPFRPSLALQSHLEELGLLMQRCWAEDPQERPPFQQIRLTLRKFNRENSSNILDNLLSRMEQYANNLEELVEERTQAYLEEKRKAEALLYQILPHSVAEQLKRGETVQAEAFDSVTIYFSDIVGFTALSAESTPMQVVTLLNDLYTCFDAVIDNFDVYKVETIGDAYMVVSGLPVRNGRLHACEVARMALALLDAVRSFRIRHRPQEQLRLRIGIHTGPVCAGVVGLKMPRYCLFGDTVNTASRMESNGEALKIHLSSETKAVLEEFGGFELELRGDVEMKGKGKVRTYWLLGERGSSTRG
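Compound pre-incubated 30 min at room temperature on GloSensor-loaded HEK293 cells stably carrying hNpr1 and the pGS-40F cGMP biosensor. Stimulation uses hNppA at 0.1 nM final; luminescence is taken at baseline and 20 min post-agonist.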
NIH3T3 tox: Cytotoxic Profiling in NIH 3T3 Cell Line of Diverse Libraries Using Quantitative High-Throughput Screening | hit rate 4.3% among 94,000 | NIH 3T3 viability, CellTiter-Glo ATP luminescence, 48-72 h | AID 1345082, 2018 | Potency, µM (series often up to 96.7 µM), for inactives: top-dose activity change, negative = cytotoxicity, hits mostly inhibitors; note: nearly all actives have a fitted effect of over 55% in size
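Mouse fibroblast NIH 3T3 cells, 400 per well, received compound via pintool and were incubated for 48 or 72 hr prior to CellTiter-Glo ATP luminescence measurement.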
GPT2 inhibitor: Primary qHTS assay for inhibitors of Glutamate pyruvate transaminase 2 (GPT2). Recombinant GPT2, coupled pyruvate oxidase/HRP Amplex Red fluorescence. Potency, µM (doses to about 57.7 µM), without a hit: at the top dose activity change, negative = inhibition, usual class: inhibitors. hit rate 0.25% among 100,000. AID 1671188, 2021; note: nearly all actives have a fitted effect of over 60% in size
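GPT2 10ng/uL, a-KG 250uM, L-Ala 2mM, HEPES pH7.5 + 0.0001% Tween; 30 min RT. Then Amplex mix (PO/HRP/ThPP), 30 min RT dark, fluorescence. AOA 50uM used as positive control.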
FLuc inh: Firefly luciferase inhibition profiling of diverse chemical library using quantitative high-throughput screening | Luciferin 4-monooxygenase (Photinus pyralis), P08659 | purified P. pyralis luciferase, luminescence, biochemical | Potency, µM (doses to about 115 µM), actives largely listed as inhibitors | hit rate 2.5% among 76,000 | AID 1347043, 2019; note: nearly all actives have a fitted effect of over 65% in size
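Biochemical qHTS: compound (6-point titration) added to 10uM D-luciferin plus 10uM ATP in Tris acetate pH 7.5 buffer with Mg, Tween-20 and BSA, then purified enzyme at 10nM; light output imaged.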
HEK293 tox: Cytotoxic Profiling in HEK 293 Cell Line of Diverse Libraries Using Quantitative High-Throughput Screening; HEK 293 viability, ATP luminescence (CellTiter-Glo), 48-72 h; Potency, µM (top dose mostly 115 µM), without a hit: at the top dose activity change, negative = cytotoxicity, usual class: inhibitors; hit rate 6.6% among 94,000; note: nearly all actives have a fitted effect of over 60% in size
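Cells seeded first (HEK 293, 250 cells/well), then compound added by pintool. Incubation ran 48 or 72 hr at 37 degree Celsius. CellTiter-Glo was added and luminescence imaged after 10 min at room temperature.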
Numbers without * were called inactive; i = inactive; ? = inconclusive; · = not tested or not shown; [ ] = another dose, or the depositor's remark. The list is not random: actives were taken first. Their share in the collection is about 10%. Unless noted, calls come from the whole dose curve; as a rule, active = well fitted curve in the direction sought with a large enough effect; inconclusive = small, poorly fitted or top-dose-only effect, or another doubt; inactive = no such curve, though single readings can be large; an effect the other way counts as inactive or inconclusive. % is set by controls: 0 for no effect and ±100 for the full control effect; potency is the fitted concentration of half-maximal effect.

SMILES	NPR1 antag	NIH3T3 tox	GPT2 inhibitor	FLuc inh	HEK293 tox
Cc1ccc2oc([C@H]3CCN(Cc4cccc(Cl)c4)C3)nc2c1	-26.6%[70.6 µM]	?	-6.1%[88.5 µM]	i	?
CN(Cc1ccc(-c2ccccc2)cc1)C(=O)c1ccc(F)cc1	-9.1%[70.6 µM]	?	-1.9%[88.5 µM]	i	70.8µM*
COc1cc(NC(=O)O[C@@H]2CC[C@]3(C)C(CC[C@@H](O)[C@H]3CC(=O)N3CCC[C@H]3CO)[C@]2(C)CO)cc(OC)c1 (stereo partly drawn)	4.3%	i	-7.6%	i	i
COc1cccc(C(=O)NCC2CCCN(Cc3ccccn3)C2)c1OC (stereo not drawn)	-3.1%	-17.0%	i	i	-9.8%
O=C(NCCc1ccc(Cl)cc1)c1nc2sccn2c1Br	16.0%	-14.6%	i	17.8µM*	-20.8%
CCOc1ccccc1C(=O)N[C@@H]1CN(Cc2ccncc2)C[C@H]1CN(C)C	-2.6%	?	i	i	?
CC(C)(C)COC(=O)N1CC(=O)N(CCCc2ccccc2)CC(O)C1 (stereo not drawn)	·	?	·	·	-25.6%
COc1ccc(-c2cnc([C@@H]3COCCN3Cc3cccc(C#N)c3)[nH]2)cc1	-1.3%[70.6 µM]	-18.2%[138 µM]	-10.8%[88.5 µM]	i	?
CCc1cnn2c(NCc3ccc[n+]([O-])c3)cc(N3CCCCC3CCO)nc12 (stereo not drawn)	·	·	2.5%	·	·
O=C1NC2(CCN(C(=O)c3ccc(C(F)(F)F)cc3)CC2)COc2ccccc21	-1.5%	i	i	i	3.4%
O=C(c1cccc(F)c1)N1CC(Oc2ccc(-c3nc(-c4ccccc4)no3)cc2)C1	-1.5%	-5.0%	i	i	?
COc1ccc(NC(=O)CCc2ccc3c(c2)CN(C(=O)NC(C)C)CCO3)cn1	-30.2%	-10.2%	i	i	79.4µM*
COCCCNC(=O)c1cn2cc(-c3ccc(OC)cc3)sc2n1	·	39.8µM*	-11.5%[88.5 µM]	·	79.4µM*
COCCN1Cc2[nH]nc(-c3cccc(OC)c3)c2CC1=O	-3.9%[70.6 µM]	100µM*	-2.1%[88.5 µM]	i	?
COCCC(=O)N1CC(Oc2ccc(-c3noc(-c4ccccc4)n3)cc2)C1	20µM*	?	-0.2%	12.6µM*	22.4µM*
CNC(=O)c1cc(C2CC2)nc2onc(C3CCN(C(=O)c4ccc(C)cc4)CC3)c12	·	-20.0%	·	·	4.0%
CCc1nnc(N2CCCC3(CCC(=O)N(Cc4ccccc4)C3)C2)s1 (stereo not drawn)	-0.6%	-11.5%	2.3%	i	-26.3%
CN1C(=O)[C@@H]2C[C@@H](CN2Cc2ccnc3ccccc23)Oc2ccccc21	-29.0%[70.6 µM]	89.1µM*	i	i	?
COCCCNC(=O)c1cn2cc(-c3cccc(C#N)c3)sc2n1	·	44.7µM*	-16.3%	·	?
CN(C)C(=O)N1CCCCC(NC2CCN(c3ccc4c(c3)CCC4)CC2)C1 (stereo not drawn)	0.3%	?	i	i	?
COc1cccc(-c2cc(-c3ccccc3)nc3c(C)noc23)c1	0.7%[70.6 µM]	?	3.6%[88.5 µM]	i	?
O=C(c1cc2n(n1)CC(c1ccc(Cl)cc1)OC2)N1CCCCC1 (stereo not drawn)	-25.0%	39.8µM*	1.2%	i	?
O=C(NCC1CCN(c2cc(-c3ccc(Cl)cc3)[nH]n2)CC1)c1ccc[nH]1	-22.0%	22.4µM*	-21.2%	i	?
CCN1c2cc(C(=O)Nc3cccc(F)c3)ccc2C(=O)N2CCCCCC21 (stereo not drawn)	-2.0%	?	i	i	?
CCC(=O)N1CCC2(CC1)CC(N(Cc1ccccc1)C1CC1)CCO2 (stereo not drawn)	-11.3%	2.3%	-9.1%	i	-28.3%
Cn1ccc(C(=O)N2CC(CNc3ccccc3)C3(C2)CN(c2ccccc2)C3)n1 (stereo not drawn)	?	?	?	i	63.1µM*
COc1ccc(F)cc1-c1cccc(C(=O)NCCN[S+](=O)([O-])CCC(F)(F)F)c1	·	?	i	·	79.4µM*
O=C1CN(S(=O)(=O)Cc2ccccc2)CC2(CCCCC2)N1CC1CC1	·	-27.5%	i	·	?
